# Results: the supplement of paper PMC3334620
# Over roughly 33,000 sequences, “E-score (-0.5 to 0.5)” has its median near -0.013; the highest 2% begin near 0.3. The sample as a whole holds a higher share of the highest values than the screen did.
# Biological target: T1, Msn1 (UniProt P22148)
# T1 sequence: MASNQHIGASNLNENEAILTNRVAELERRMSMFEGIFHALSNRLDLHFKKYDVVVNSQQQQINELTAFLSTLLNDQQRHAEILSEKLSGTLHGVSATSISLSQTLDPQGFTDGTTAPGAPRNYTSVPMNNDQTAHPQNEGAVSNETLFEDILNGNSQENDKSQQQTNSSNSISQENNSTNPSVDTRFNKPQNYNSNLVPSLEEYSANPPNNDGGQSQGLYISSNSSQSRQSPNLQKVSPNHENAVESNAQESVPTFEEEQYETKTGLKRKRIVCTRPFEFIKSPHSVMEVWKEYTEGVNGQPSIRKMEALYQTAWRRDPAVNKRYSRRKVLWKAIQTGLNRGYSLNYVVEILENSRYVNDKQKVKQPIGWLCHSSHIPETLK
# Assay: PBM E-score (8-mer binding enrichment) (E-score (-0.5 to 0.5)); higher = stronger / more preferred TF binding
# Details: protein concentration: 200 nM; construct: GST-full length
# Experimental: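 Universal 'all 10-mer' protein binding microarrays (Agilent AMADID 015681) probed with GST-tagged S. cerevisiae TFs (full-length or DBD) made by in vitro transcription/translation (PURExpress), about 100-200 nM. Bound TF was detected with fluorescent anti-GST. Each ungapped 8-mer (which stands for itself and its reverse complement) is scored by the PBM enrichment score (E-score), a modified Wilcoxon-Mann-Whitney statistic from -0.5 to +0.5, computed with the Universal PBM Analysis Suite. Scale: above 0.35 generally sequence-specific binding.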
row,Sequence,PBM E-score
1,CTGGACAA,0.43
2,ACGCTAAT,-0.223
3,CACATGCC,0.0209
4,CACAATAC,-0.0413
5,AGTCCCAA,0.17
6,CACGCCAC,-0.127
7,TAGACAGA,0.177
8,CCAAATTC,0.0869
9,CAAGACAC,0.183
10,CGGGAGGA,-0.0135
11,AATGTGCG,-0.0792
12,AGAGACAG,0.0165
13,CGTTGTTC,0.0573
14,CAGAACAC,-0.0663
15,AAAGTCCA,0.378
16,CCTTGTCG,0.0372
17,AAAAATAT,0.208
18,ATGGACGA,0.273
19,GATTGTAC,0.0546
20,GTTTGCCA,-0.0238
21,CGTAGGGA,0.0214
22,TAGACTAA,-0.0893

row,Sequence,PBM E-score
1,ACCTCAGG,-0.129
2,ATTACGCG,-0.059
3,CCCATGTC,0.316
4,CATGGACG,0.137
5,GCCTTTGA,0.0544
6,ATTTTGTG,0.144
7,GGTGCTAC,-0.204
8,TTACAAAA,0.12
9,ACCAGTCA,-0.0816
10,CGACCCCA,-0.177
11,AAAAATAG,0.189
12,TGAGGACA,0.46
13,CACCTTCG,-0.0896
14,CGCATGTC,0.426
15,TAGACAAA,0.446
16,AACGAGTC,-0.0621
17,CTGGCAGC,-0.271
18,CTCTTAGC,-0.0929
19,CATGGACA,0.47
20,TCGTGACA,0.314
21,CATTTGTA,0.36
22,GGTACAAA,0.456

row,Sequence,PBM E-score
1,AATTTAAT,0.298
2,CAGGACAC,0.407
3,CCGGCCGA,0.106
4,ACGCTGGG,-0.406
5,ATAGGCCA,-0.0607
6,CTACGACA,0.311
7,AGCGAAAG,0.00846
8,CCCTTCAA,-0.185
9,ACATTCTG,0.162
10,ACGGACCA,0.0706
11,AGTTTGTC,0.446
12,AGGACAGA,0.437
13,ATGACAAA,0.433
14,AGGATACG,-0.105
15,AACAGTAG,-0.0756
16,GTTAAGAA,-0.0961
17,ATAAAATA,0.183
18,CACCATAG,-0.153
19,ACTTGGCT,-0.176
20,AGTTCTCC,-0.205
21,CAGCGAAG,-0.193
22,ATCACCTA,0.0704

row,Sequence,PBM E-score
1,GATTGCAC,0.0495
2,CTTTTGTC,0.455
3,CGCACTTA,-0.0705
4,AAATGTTG,-0.0982
5,ACATGTCG,0.311
6,ACGAGGAT,-0.178
7,CACTTGTA,0.157
8,AAATGTCA,0.456
9,CTGCGACC,-0.19
10,GCTCCCAC,-0.135
11,GAAGGGCC,-0.143
12,ACCTCCTG,-0.169
13,ATGCTGTC,0.0368
14,AAATGAAA,0.305
15,ATGTCTTC,0.293
16,ACAAATCG,0.276
17,ATTACTGG,-0.119
18,CGGGTTGA,-0.255
19,CGCCAACG,-0.126
20,ACCCGTCC,-0.0862
21,AGCAAAGC,-0.143
22,CAATGTGC,-0.121
